According to PubChem BioAssay (NCATS):
Results filed as inconclusive are left out. Active and inactive are the calls of the source. The call rests on the fitted dose curve; in most records, active means well fitted curve in the direction sought with a large enough effect; inconclusive means small, poorly fitted or top-dose-only effect, or another doubt; inactive means no such curve, though single readings can be large; an effect the other way counts as inactive or inconclusive.

Tests used:
[1] = qHTS assay for measurement of the activity of small molecule inhibitors on Zika virus induced Caspase-3 activity in human iPSC derived neural progenitor cells (hNPCs) (AID 1224857); further: nearly all actives have a fitted effect of over 65% in size
Method in brief: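 After overnight (16–20 h) culture at 350 cells/well, hNPCs get compound, then ZIKV 2 FFU/cell one hour later. Six hours on, Caspase-Glo 3/7 is added and luminescence measured.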

[2] = qHTS assay for measurement of the activity of small molecule inhibitors on Zika virus induced Caspase-3 activity in human astrocytoma cells (AID 1224859)
Method in brief: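 Inhibition of Zika-induced caspase-3/7 activity: SNB-19 cells, 1 h compound pretreatment, ZIKV 2 FFU/cell for 6 h at 37 C, Caspase-Glo luminescence read-out.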

[3] = qHTS assay to identify small molecule inhibitors of chordoma cells - UCH-2 (AID 1259356); further: series mostly up to about 46 µM
[4] = P-glycoprotein substrates identified in KB-8-5-11 adenocarcinoma cell line, qHTS therapeutic library screen (AID 1346987); details: outcome: dose series up to 44.5 µM; further: series mostly up to about 44 µM; nearly all actives have a fitted effect of over 65% in size
Method in brief: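 Human cervical adenocarcinoma KB-8-5-11 cells, selected in colchicine to over-express P-gp and assayed without it, were exposed for 72 h to titrated compounds. An ATP-based luminescent viability signal gave AC50.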

[5] = NS1 protein of Zika virus - qHTS assay to identify small molecule inhibitors in human HEK 293 cells (AID 1347053); further: series mostly up to about 46 µM; nearly all actives have a fitted effect of over 55% in size
Method in brief: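 In this cell-based screen, HEK 293 cultures received compound for one hour before Zika MR766 at MOI = 0.5. NS1 was quantified 24 hours later by TR-FRET, normalized to virus-free wells and infected wells.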

[6] = qHTS of pediatric cancer cell lines to identify multiple opportunities for drug repurposing: Primary screen for TC32 cells (AID 1347089); further: nearly all actives have a fitted effect of over 60% in size
Method in brief: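 TC32 cells, 500-1,000/well in growth medium, compound-treated 48 h at 37 °C; viability from CellTiter-Glo luminescence. Primary screen: MIPE 11-point (0.78 nM–46 µM final), NPC 8-point (0.59 nM–46 µM final); confirmatory at 11-point dilutions.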

[7] = qHTS of pediatric cancer cell lines to identify multiple opportunities for drug repurposing: Primary screen for DAOY cells (AID 1347090); further: series mostly up to about 46 µM; nearly all actives have a fitted effect of over 55% in size
Method in brief: (§1)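 Viability measured as metabolically active cells via CellTiter-Glo luminescence following 48 hours of compound exposure, 11-point dilutions in confirmatory testing. 500-1,000 cells/well plated 5 hours before dosing; controls were DMSO and 2.3 µM bortezomib.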

[8] = qHTS of pediatric cancer cell lines to identify multiple opportunities for drug repurposing: Primary screen for SJ-GBM2 cells (AID 1347091)
Method in brief: as §1

[9] = qHTS of pediatric cancer cell lines to identify multiple opportunities for drug repurposing: Primary screen for A673 cells (AID 1347092); further: nearly all actives have a fitted effect of over 45% in size
Method in brief: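 A673 cells (500-1,000 cells/well) were treated 48 hours at 37 degrees C with compounds at 11-point (0.78 nM to 46 µM) or 8-point (0.59 nM to 46 µM) dilutions. Viability read by CellTiter-Glo luminescence; concentration-response curves fitted.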

[10] = qHTS of pediatric cancer cell lines to identify multiple opportunities for drug repurposing: Primary screen for SK-N-MC cells (AID 1347093); further: series mostly up to about 46 µM
Method in brief: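 Metabolically active cells were quantified by ATP-dependent luminescence (CellTiter-Glo, 15 min at room temperature) following 48 h treatment. Cells had been plated at 500-1,000 per well and settled for 5 h beforehand.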

[11] = qHTS of pediatric cancer cell lines to identify multiple opportunities for drug repurposing: Primary screen for BT-37 cells (AID 1347094); further: series mostly up to about 57 µM
Method in brief: (§2)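 500-1,000 cells/well; 5 h pre-incubation 37 °C/5% CO2; compound pinned; 48 h; CellTiter-Glo, 15 min RT; luminescence. MIPE 11-pt from 0.78 nM, NPC 8-pt from 0.59 nM final. Bortezomib 2.3 µM final as positive control.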

[12] = qHTS of pediatric cancer cell lines to identify multiple opportunities for drug repurposing: Primary screen for NB-EBc1 cells (AID 1347095)
Method in brief: as §2

[13] = qHTS of pediatric cancer cell lines to identify multiple opportunities for drug repurposing: Primary screen for U-2 OS cells (AID 1347096); further: nearly all actives have a fitted effect of over 50% in size
Method in brief: (§3)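 Viability after 48 h compound treatment at 37C, 500-1,000 cells/well, read as ATP luminescence with CellTiter-Glo. Primary screens used 11-point (MIPE, 0.78 nM-46 µM) or 8-point (NPC, 0.59 nM-46 µM) final concentrations; follow-up screens used 11-point dilutions.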

[14] = qHTS of pediatric cancer cell lines to identify multiple opportunities for drug repurposing: Primary screen for Saos-2 cells (AID 1347097); further: nearly all actives have a fitted effect of over 40% in size
Method in brief: as §2

[15] = qHTS of pediatric cancer cell lines to identify multiple opportunities for drug repurposing: Primary screen for SK-N-SH cells (AID 1347098);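 further: DMSO served as neutral control and bortezomib at 2.3 µM as positive control; nearly all actives have a fitted effect of over 65% in size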
Method in brief: (§4)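 Cells (500-1,000/well) rested 5 h, then received compounds for 48 h; metabolically active cells were measured by CellTiter-Glo luminescence. Final concentrations spanned up to 46 µM (MIPE, 11-point) or 0.59 nM-46 µM (NPC, 8-point) in primary screens, 11-point in follow-ups.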

[16] = qHTS of pediatric cancer cell lines to identify multiple opportunities for drug repurposing: Primary screen for NB1643 cells (AID 1347099); further: nearly all actives have a fitted effect of over 50% in size
Method in brief: as §2

[17] = qHTS of pediatric cancer cell lines to identify multiple opportunities for drug repurposing: Primary screen for LAN-5 cells (AID 1347100)
Method in brief: as §3

[18] = qHTS of pediatric cancer cell lines to identify multiple opportunities for drug repurposing: Primary screen for BT-12 cells (AID 1347101); further: nearly all actives have a fitted effect of over 25% in size
Method in brief: as §4

[19] = qHTS assay to identify small molecule inhibitors of chordoma cells - UCH-1 (AID 1259355); further: nearly all actives have a fitted effect of over 55% in size
Method in brief: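 Screening used approved and investigational drugs in 15-point titration against 800 seeded cells per well. A fixed combination of auranofin with camptothecin, doxorubicin, rubitecan and topotecan followed compound addition, and growth was scored by CellTiter-Glo after 48hr.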

Measured: Potency

CC(C)CCCC(C)CCCC(C)CCCCC(C)CCCC(C)CCCC(C)C (stereo not given)
not listed: [19]
inactive: all other assays above

CC(CSC(=O)c1ccccc1)C(=O)N1C[C@@H](Sc2ccccc2)C[C@H]1C(=O)O (stereo not given in full)
not listed: [4] | [19]
inactive: all other assays above

CC1CCN(CCCC(=O)c2ccc(F)cc2)CC1
not listed: [19]
inactive: all other assays above

CCCCC1(COC(=O)CCC(=O)O)C(=O)N(c2ccccc2)N(c2ccccc2)C1=O
not listed: [18] | [19]
inactive: all other assays above

O=C(O)CCC(=O)O
not listed: [10] | [15] | [19]
inactive: all other assays above

CC(C)(C)C(=O)OCOC(=O)[C@@H]1N2C(=O)[C@@H](NC(=O)[C@H](N)c3ccccc3)[C@H]2SC1(C)C
not listed: [10] | [15] | [19]
inactive: all other assays above

CCCCCCCCCCCCCCCCN
not listed: [14] | [19]
inactive: all other assays above

FC(F)(F)C(Cl)Br (stereo not given)
not listed: [14] | [19]
inactive: all other assays above

Cc1onc(-c2ccccc2)c1-c1ccc(S(N)(=O)=O)cc1
not listed: [4] | [18] | [19]
inactive: all other assays above

CCOc1ccc(C(=O)OCCN(CC)CC)cc1
not listed: [19]
inactive: all other assays above

NC(=O)NC1NC(=O)NC1=O (stereo not given)
not listed: [10] | [14] | [18] | [19]
inactive: all other assays above

COCC(=O)Nc1c(I)c(C(=O)NCC(O)CO)c(I)c(C(=O)N(C)CC(O)CO)c1I (stereo not given)
not listed: [18] | [19]
inactive: all other assays above

NS(=O)(=O)c1ccc(NC(=O)CCC(=O)O)cc1
not listed: [15] | [19]
inactive: all other assays above

CC(=O)OCC(COC(C)=O)OC(C)=O
not listed: [2] | [18]
inactive: all other assays above

Cc1cc(OI)c(C(C)C)cc1-c1cc(C(C)C)c(OI)cc1C
not listed: [10] | [18] | [19]
inactive: all other assays above

CCOc1cc(NC(C)=O)ccc1C(=O)OC
not listed: [18] | [19]
inactive: all other assays above

CC(=O)[C@@]1(O)CC[C@H]2[C@@H]3C[C@H](C)C4=CC(=O)C=C[C@]4(C)[C@@]3(F)[C@@H](O)C[C@@]21C
not listed: [19]
inactive: all other assays above

O=c1[nH]c2cc(C(F)(F)F)c(N3CCOCC3)cc2n(CP(=O)(O)O)c1=O
not listed: [10] | [19]
inactive: all other assays above

CCCCCCCCCCCCCCCCC(C(=O)O)C(O)(CC(=O)O)C(=O)O (stereo not given)
not listed: [4] | [8] | [12] | [14] | [15]
inactive: all other assays above

Cc1c(NC(=O)c2cccnc2)c(=O)n(-c2ccccc2)n1C
not listed: [8] | [19]
inactive: all other assays above

CCCNC(C)(C)COC(=O)c1ccccc1
not listed: [10] | [15] | [19]
inactive: all other assays above

CN1CCCN=C1COC(=O)C(O)(c1ccccc1)C1CCCCC1 (stereo not given)
not listed: [18] | [19]
inactive: all other assays above

O[C@@H]1CO[C@H]2[C@@H]1OC[C@@H]2O
not listed: [19]
inactive: all other assays above

CCOC(=O)[C@H](CCc1ccccc1)N[C@@H](C)C(=O)N1CCC[C@H]1C(=O)O
not listed: [10] | [11] | [18] | [19]
inactive: all other assays above

O=C1c2ccccc2S(=O)(=O)N1CCCCN1CCN(c2ncccn2)CC1
not listed: [18] | [19]
inactive: all other assays above

C[C@@H](c1ncncc1F)C(O)(Cn1cncn1)c1ccc(F)cc1F (stereo not given in full)
not listed: [10] | [14] | [19]
inactive: all other assays above

O=C(O)CNC(=O)c1ccccc1I
not listed: [19]
inactive: all other assays above

CCCCCCCC(=O)OCC(O)CO (stereo not given)
not listed: [10] | [15] | [18] | [19]
inactive: all other assays above

CN[C@@H]1[C@H](O)[C@H](NC)[C@H]2O[C@@]3(O)C(=O)C[C@@H](C)O[C@H]3O[C@@H]2[C@H]1O
not listed: [19]
inactive: all other assays above

O=C(c1ccccc1)C(O)c1ccccc1 (stereo not given)
not listed: [14] | [15] | [19]
inactive: all other assays above

CN(C(=O)c1c(O)c2ccccc2n(C)c1=O)c1ccccc1
not listed: [4] | [15] | [19]
inactive: all other assays above

NNc1nnc(NN)c2ccccc12
not listed: [4] | [10] | [14] | [19]
inactive: all other assays above

COc1nccnc1NS(=O)(=O)c1ccc(N)cc1
not listed: [19]
inactive: all other assays above
